From the supplement of paper PMC10981050
Where “and” joins values, the source holds several entries; their conditions need not be identical. Equal values may be shown once. Where a name gives a salt, the structure may show the parent alone.

Key:
Assay in all cases: cell viability relative to vehicle control; higher = less cytotoxic
Conditions in all cases: 10 µM
K562 = system: K562
Outline: (§1)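 Screening covered the Selleck bioactive, kinase and epigenetic probe libraries, less identity-inconsistent compounds, on CRISPR-edited mutant clones and isogenic wild-type clones of four leukaemia lines. Cells, at 2000 per well in 50 µL medium, received a single 10 µM acoustically dispensed dose. After 48 h the supernatant was removed and CellTiter-Glo luminescence was read. Viability was analysed in Genedata Screener as percent of the on-plate vehicle control.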

MARIMO = system: MARIMO
Outline: as §1

MOLM14 = system: MOLM14
Outline: as §1

OCI-AML2 = system: OCI-AML2
Outline: as §1

SMILES	cell viability (K562; SRSF2 genotype: SRSF2 P95H/wt)	cell viability (K562; SRSF2 genotype: SRSF2 wt/wt)	cell viability (MARIMO; SRSF2 genotype: SRSF2 P95H/wt)	cell viability (MARIMO; SRSF2 genotype: SRSF2 wt/wt)	cell viability (MOLM14; SRSF2 genotype: SRSF2 P95H/wt)	cell viability (MOLM14; SRSF2 genotype: SRSF2 wt/wt)	cell viability (OCI-AML2; SRSF2 genotype: P95H/wt)	cell viability (OCI-AML2; SRSF2 genotype: wt/wt)
CN(C)[C@@H](CCOc1cccc2ccccc12)c1ccccc1 [Dapoxetine hydrochloride (Priligy)]	65.8% and 82.9%	73%	52.7%	59%	53.9%	58.8%	58.9%	63.1%
NCCOc1ccc(Cl)cc1C(=O)Nc1ccc([N+](=O)[O-])cc1Cl	29.7% and 24.1%	23.4%	35.4%	37.5%	21.3%	14.6%	4.88%	14.7%
C[C@]1(O)C[C@@H](O)[C@@H]2C=CO[C@@H](O[C@@H]3O[C@H](CO)[C@@H](O)[C@H](O)[C@H]3O)[C@@H]21 [Leonuride]	105% and 99.7%	106%	101%	94.9%	102%	101%	102%	102%
O=C1O[C@H]2[C@@H]3OC(=O)c4cc(O)c(O)c(O)c4-c4c(cc(O)c(O)c4O)C(=O)OC[C@H]2O[C@@H](OC(=O)c2cc(O)c(O)c(O)c2)[C@@H]3OC(=O)c2cc(O)c(O)c3c2[C@@H]2C1=CC(=O)[C@](O)(O3)C2(O)O [Geraniin]	94.9% and 95.9%	103%	97.3%	86%	106%	97.7%	96.1%	92.1%
O=C1NC(=NCc2cccs2)S/C1=C\c1ccc2ncccc2c1	92% and 98.2%	98.2%	50.9%	77.9%	37%	41.1%	53.8%	57.1%
CCN(CC)CCOC(=O)c1ccc(N)cc1 [Procaine (Novocaine) HCl]	98.7% and 100%	95.9%	109%	112%	98.6%	99.7%	93.2%	110%
C[C@@H]1C(=O)O[C@H](C)[C@H]1C[C@@H](O)[C@](C)(O)[C@H]1CC[C@@]2(O)C3=CC(=O)[C@@H]4C[C@@H](O)[C@@H](O)C[C@]4(C)[C@H]3CC[C@]12C [Cyasterone]	105% and 98%	105%	95.2%	98.3%	114%	105%	105%	98.2%
Nc1ncnc2c1ncn2[C@@H]1O[C@H](CO)C[C@H]1O [Cordycepin]	94.3% and 102%	89.3%	90.4%	99%	102%	102%	94.1%	112%
Cc1c[nH]c(=O)[nH]c1=O [Thymine]	99.9% and 101%	96.8%	101%	95.1%	109%	102%	106%	101%
Cc1ccc2nc(NCCN)c3ncc(C)n3c2c1	37.6% and 36.4%	34.5%	7.18%	3%	1.38%	0.62%	2.44%	13%
O=C(O)c1cc(O)cc(Cl)c1 [3-chloro-5-hydroxybenzoic Acid]	104% and 101%	103%	96.3%	95.1%	105%	107%	96.9%	109%
OCc1ccc(O[C@@H]2O[C@H](CO)[C@@H](O)[C@H](O)[C@H]2O)cc1 [Gastrodin (Gastrodine)]	102% and 101%	99.8%	107%	101%	105%	104%	104%	98.3%
Cc1nc(Nc2ccc(F)cc2)nc(N2CCc3ccccc3C2C)c1C (stereo unspecified) [Revaprazan Hydrochloride]	66.5% and 73.7%	68.7%	67.6%	56.4%	63.3%	72.5%	75%	67.2%
C=CCc1ccc(O)c(-c2ccc(O)c(CC=C)c2)c1 [Honokiol]	84.9% and 87.5%	83.8%	84.5%	92.7%	85.5%	98.9%	66.7%	72.3%
CC(C)(C)NCC(O)c1ccc(O)c(CO)c1 (stereo unspecified) [Salbutamol]	104% and 102%	110%	108%	107%	99.4%	106%	101%	97.1%
COc1ccc(CCNCC(O)COc2cccc(C)c2)cc1OC (stereo unspecified) [Bevantolol hydrochloride]	92.7% and 89.9%	88.2%	82.8%	93.4%	90.6%	91.2%	81.8%	84.8%
Cc1cnc(C(=O)NCCc2ccc(S(=O)(=O)NC(=O)NC3CCCCC3)cc2)cn1 [Glipizide (Glucotrol)]	93.8% and 94.9%	91.6%	90.9%	104%	94.3%	92.5%	96.6%	97.4%
CO[C@@H]1[C@@H](OC(N)=O)[C@@H](O)[C@H](Oc2ccc3c(O)c(NC(=O)c4ccc(O)c(CC=C(C)C)c4)c(=O)oc3c2C)OC1(C)C [Novobiocin sodium (Albamycin)]	103% and 87.6%	82.6%	91.6%	92.9%	93.6%	89.7%	91.4%	94.4%
O=c1[nH]nc2c3c(cccc13)N=C(CN1Cc3ccccc3C1)N2	69.4% and 77.8%	66.3%	93%	108%	74.5%	65.6%	69.7%	86.2%
COc1cc(O)cc2c1C(=O)C[C@@H](c1ccccc1)O2 [Alpinetin]	107% and 103%	96.5%	101%	109%	109%	110%	102%	106%
COc1ccc2c(c1)c(C1=C(c3c[nH]c4ccccc34)C(=O)NC1=O)cn2CCCN(C)C	84.2% and 80.9%	74.5%	69.8%	85.8%	30.9%	25.9%	31.8%	49.9%

SMILES	cell viability (K562; SRSF2 genotype: SRSF2 P95H/wt)	cell viability (K562; SRSF2 genotype: SRSF2 wt/wt)	cell viability (MARIMO; SRSF2 genotype: SRSF2 P95H/wt)	cell viability (MARIMO; SRSF2 genotype: SRSF2 wt/wt)	cell viability (MOLM14; SRSF2 genotype: SRSF2 P95H/wt)	cell viability (MOLM14; SRSF2 genotype: SRSF2 wt/wt)	cell viability (OCI-AML2; SRSF2 genotype: P95H/wt)	cell viability (OCI-AML2; SRSF2 genotype: wt/wt)
Cc1cc2c(F)c(Oc3ncnn4cc(OC[C@@H](C)O)c(C)c34)ccc2[nH]1	94.6% and 98.7%	99.5%	107%	106%	97.5%	104%	97.5%	86.6%
CCCSc1ccc2[nH]c(NC(=O)OC)nc2c1 [Albendazole (Albenza)]	19.1% and 33.6%	30.6%	9.83%	11.3%	6.95%	2.47%	5.18%	12.9%
OC[C@H]1O[C@@](CO)(O[C@H]2O[C@H](CO)[C@@H](O)[C@H](O)[C@H]2O)[C@@H](O[C@H]2O[C@H](CO)[C@@H](O)[C@H](O)[C@H]2O)[C@@H]1O [D-(+)-Melezitose]	100%	97.6%	105%	115%	98.5%	107%	95.1%	95.5%
O=C(Cn1cnnn1)N[C@@H]1C(=O)N2C(C(=O)O)=C(CSc3nncs3)CS[C@H]12 [Ceftezole sodium]	108% and 99.1%	120%	101%	105%	109%	110%	123%	118%
CCOC(=O)c1cnc2ccc(-c3cncc(NS(=O)(=O)c4ccccc4)c3)cn12	22.4% and 35.9%	34.2%	17.1%	20%	3.14%	4.38%	2.77%	9.47%
O=c1c2cc(O)c(O)cc2oc2cc(O)c([C@@H]3O[C@H](CO)[C@@H](O)[C@H](O)[C@H]3O)c(O)c12 [Mangiferin]	106% and 96.7%	99.3%	97.7%	104%	103%	104%	86.5%	102%
O=C(Nc1ccc(Br)cc1)c1ccc(Br)c(S(=O)(=O)NCc2ccccc2)c1	83.5% and 88.7%	86.8%	88.5%	93.7%	96.9%	96%	76.2%	76%
O=c1[nH]c(=O)n(C2CC(O)C(CO)O2)cc1I (stereo unspecified) [Idoxuridin]	86.7% and 92.3%	77%	102%	98.3%	80.5%	88.1%	83.3%	84.3%
CC[C@@]1(O)C(=O)OCc2c1cc1n(c2=O)Cc2cc3c(CN(C)C)c(O)ccc3nc2-1 [Topotecan]	20.3% and 28%	17.5%	4.92%	3.84%	1.67%	0.8%	3.47%	7.65%
Cc1cccc(-c2[nH]c(CNc3ccccc3F)nc2-c2ccc3ncnn3c2)n1	94.6% and 103%	99.9%	102%	109%	95.2%	98%	111%	114%
CCCc1cc2c(N3CCN(C4=NCC(C)(C)S4)CC3)ncnc2s1 [MI-2 (Menin-MLL inhibitor)]	73.4% and 74.9%	71.4%	62.1%	57.1%	76.2%	84.1%	45.1%	53.3%
CCOCC(O)COc1ccc(NC(=O)CC[S+](C)C)cc1 (stereo unspecified) [Suplatast tosylate]	100%	103%	97.7%	109%	105%	105%	97.7%	110%
O=C(/C=C/c1ccc(O)c2c1[C@H](C(=O)O[C@H](Cc1ccc(O)c(O)c1)C(=O)O)[C@@H](c1ccc(O)c(O)c1)O2)O[C@H](Cc1ccc(O)c(O)c1)C(=O)O [Salvianolic acid B]	96.5% and 101%	101%	101%	108%	96.7%	103%	98.9%	97.8%
CCn1c(-c2nonc2N)nc2c(C#CC(C)(C)O)ncc(OC[C@H]3CCCNC3)c21	87.1% and 95.7%	79.5%	73%	72.3%	59.2%	47.1%	53.9%	57.1%
CC(C)(C)c1cc(O)c(C(C)(C)C)cc1O	97% and 97.5%	95.7%	73.4%	92.5%	88.8%	93.5%	86.2%	93.3%
COCCc1ccc(OCC(O)CNC(C)C)cc1 (stereo unspecified) [Metroprolol succinate]	103% and 108%	105%	100%	110%	99.5%	107%	113%	108%
CCOc1cc(CC(=O)N[C@@H](CC(C)C)c2ccccc2N2CCCCC2)ccc1C(=O)O [Repaglinide]	105% and 100%	97.6%	103%	101%	102%	101%	108%	116%
CC1(COc2ccc3c(c2)ncn3-c2ccc3cccc(N4CCC(N)CC4)c3n2)COC1	84.9% and 68.8%	71.4%	5.64%	16.6%	5.66%	1.2%	14.6%	13%
CCN(c1cc(-c2ccc(CN3CCOCC3)cc2)cc(C(=O)NCc2c(C)cc(C)[nH]c2=O)c1C)C1CCOCC1 [Tazemetostat (EPZ-6438)]	92.9% and 95%	94.2%	93.3%	102%	89.5%	93.3%	105%	99.6%
O=c1c(N=Nc2nccs2)c(-c2ccccc2)[nH]n1-c1nc(-c2ccccc2)cs1	88.4% and 89.2%	88.4%	94.2%	106%	92.9%	95.9%	103%	105%
C=C1C(=O)O[C@@H]2/C=C(\C)CC/C=C(\C)CC[C@@H]12 [Costunolide]	23.8% and 32%	41.4%	25.3%	17.8%	3.29%	5.5%	2.25%	7.11%
